# The panel holds about 83,000 compounds, 20% with a hit somewhere; the sample as a whole holds those more often.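 Results are percent growth after 48 hours of single-concentration exposure. 100 means growth as in untreated cells, lower positive values show inhibition; negative values down to -100 show cell death.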 A number with no mark means an inactive call. Active and inactive are the calls of the source. Rule for the calls: active = growth percent below 10; inactive = the rest.
# Key:
# Assay in all cases: NCI-60 one-dose screen, 48 h (100 = growth as untreated, 0 = no growth, -100 = all killed)
# Conditions in all cases: 10 µM unless noted
# T-47D breast = system: T-47D breast
# BT-549 breast = system: BT-549 breast
# MDA-MB-435 melanoma = system: MDA-MB-435 melanoma
# SW-620 colon = system: SW-620 colon
# MCF7 breast = system: MCF7 breast
# HCT-116 colon = system: HCT-116 colon
# HCC-2998 colon = system: HCC-2998 colon
# KM12 colon = system: KM12 colon
# MDA-MB-468 breast = system: MDA-MB-468 breast
Compound,growth (T-47D breast),growth (BT-549 breast),growth (MDA-MB-435 melanoma),growth (SW-620 colon),growth (MCF7 breast),growth (HCT-116 colon),growth (HCC-2998 colon),growth (KM12 colon),growth (MDA-MB-468 breast)
Cc1ccc(C(=O)CSc2nc3ccc(C)cc3c(=O)n2-c2ccc(F)cc2)cc1,52.5%,73.9%,89.6%,89%,78.1%,18.8%,83.5%,93.7%,67.2%
Cc1ccc(C2=NN(c3nc(-c4cc5ccccc5oc4=O)cs3)C(c3ccc(C)cc3)C2)cc1 (configuration not stated),91.8%,120%,107%,105%,63.4%,110%,118%,106%,78.2%
Cc1cc2nc3c4ccccc4n(CCCN(C)C)c3nc2cc1C,-10.7% (active),-78.2% (active),-93% (active),-16.3% (active),-30% (active),3.73% (active),-81.4% (active),-8.99% (active),-56.9% (active)
CCCCCCCCc1ccc(C(=O)Nc2cccc(P(=O)(O)O)c2)cc1,125%,110%,103%,100%,91.8%,94.3%,114%,103%,88.7%
O=C(N=Nc1c(O)[nH]c2ccc([N+](=O)[O-])cc12)c1ccc2nc(-c3ccccc3)[nH]c2c1,12.5%,53.4%,79.1%,83.8%,18.7%,10.7%,27.4%,99.5%,10.6%
COc1ccc(C(=O)/C=C/c2ccc(OC)c(OCc3ccccc3)c2)cc1OC,15.7%,-15.5% (active),22.7%,9.63% (active),7.12% (active),10.7%,12.6%,8.98% (active),1.46% (active)
CC(C)(C)OC(=O)/C=C/c1cccc2c1C(=O)NC(C)(c1cc3cc(Cl)ccc3oc1=O)N2 (configuration not stated),-3.39% (active),15.2%,62.2%,55.7%,17.5%,31.5%,52.9%,19.9%,11.6%
COc1cc2c(c(OC)c1OC)C(=O)CC(c1cccc(NC(=O)c3cc(NC(=O)[C@@H](N)CO)ccc3C)c1)O2 (some centres not stated),110%,121%,120%,119%,103%,116%,115%,108%,92.6%
CN(C)CCn1c2ccccc2c2nc3cc4ccccc4cc3nc21,45.3%,52.8%,-67% (active),-58.3% (active),-9.03% (active),-61.4% (active),-82.1% (active),4.87% (active),23.7%
N/N=C(\N)c1c(N)nc(=S)[nH]c1-c1ccc(Cl)cc1Cl,92.6%,100%,111%,106%,95.6%,113%,103%,105%,110%
COc1cc(/C=C/C(=O)c2ccccc2)ccc1Oc1nc(Nc2ccc(F)cc2)nc(N(C)C)n1,13%,-6.57% (active),24.9%,-0.837% (active),5.96% (active),-83.1% (active),59%,40.8%,21.5%
O=C(/C=C/c1ccc(O)c(O)c1)NC1CCOC1O (configuration not stated),92.8%,108%,101%,109%,90.7%,103%,99.2%,102%,109%
Cc1ccc(C2CC(c3ccc(S(=O)(=O)NCCNc4nc(Nc5ccc(F)cc5)nc(N(C)C)n4)cc3)=Nc3c(N)nc(N)nc3N2)cc1 (configuration not stated),53%,58%,55.2%,54.1%,18.7%,27.2%,32.4%,40.9%,-12.8% (active)
Cn1cc(-c2nc(N)nnc2-c2c[nH]c3ccc(F)cc23)c2cc(Br)cnc21,43.5%,-42.4% (active),-39.4% (active),17.2%,4.55% (active),-14.8% (active),-40.9% (active),-21.7% (active),-20.2% (active)
C=C1CCC2C3(C)COC(c4ccc(F)cc4)OC3CCC2(C)C1C/C=C1/C(=O)OCC1O (configuration not stated),-16.5% (active),-85.8% (active),-35.5% (active),-69.8% (active),-30.7% (active),-74.2% (active),-69.7% (active),-44.7% (active),-50.5% (active)
COc1cccc(COc2ccc(NC(=O)Nc3ccc(Cl)c(C(F)(F)F)c3)cc2)c1,19.5%,37.9%,58.9%,49.3%,24.3%,18.8%,46.8%,6.06% (active),2.67% (active)
COc1cc2c3c(n(CCCN4CCC[C@@H]4CO)c(=O)c2cc1OC)-c1cc2c(cc1C3=O)OCO2,49.3%,34.9%,-86.8% (active),-77.8% (active),-84.9% (active),-59.1% (active),-99.4% (active),-98.2% (active),-92.4% (active)
COc1cc2oc(-c3cccc(C(=O)Nc4ccc(Cl)cc4)c3)cc(=O)c2c(OCCNC(=O)[C@@H](N)CCC(=O)O)c1OC,73.7%,84.5%,88.6%,106%,61%,58.7%,115%,93.2%,74.5%
COc1ccc2[nH]c(O)c(N=NC(=O)COc3ccc(NC(=O)Nc4ccccc4)cc3)c2c1,27.1%,-36.4% (active),56.9%,38.4%,23.7%,29.3%,34.9%,-46.2% (active),13%
COc1ccc2[nH]cc(-c3nc(N)nnc3-c3cn(C)c4ncccc34)c2c1,50.8%,36.5%,-1.52% (active),39.4%,25.6%,26.7%,80.2%,16.6%,27.6%
COc1cc2oc(-c3cccc(C(=O)Nc4cccc([N+](=O)[O-])c4)c3)cc(=O)c2c(OC)c1OC,26.8%,-15.9% (active),39.4%,83.1%,25.1%,25.2%,32.6%,47.9%,33%
S=C(Nc1ccc(OCc2nc3ccccc3[nH]2)cc1)NC1CCCCC1,88.5%,109%,105%,120%,75.3%,102%,111%,82.1%,107%
CN(C)c1nc(NCCNS(=O)(=O)c2ccc(C(=O)/C=C/c3ccc(Cl)cc3)cc2)nc(Nc2ccc(F)cc2)n1,-10% (active),-66.9% (active),-87.8% (active),-95.1% (active),-77.1% (active),-91.4% (active),-91.6% (active),-83.6% (active),-25.9% (active)
NS(=O)(=O)c1ccc(N=Nc2c(O)n(CC(=O)Nc3ccccc3Cl)c3ccccc23)cc1,19.7%,-4.12% (active),34.5%,24.5%,6% (active),8.6% (active),28.3%,17.1%,26.3%
CCOc1ccc(C(=O)NC(=S)Nc2ccc(S(N)(=O)=O)cc2)cc1,74.3% [100 µM],99.1% [100 µM],99.1% [100 µM],104% [100 µM],97.6% [100 µM],97.9% [100 µM],99.5% [100 µM],97.8% [100 µM],83.9% [100 µM]
Cc1cc2nc3c4ccccc4n(CC4=NCCN4)c3nc2cc1C,15.4%,4.52% (active),-86.6% (active),-40.2% (active),-90.5% (active),-92.8% (active),-46.6% (active),43%,-57.3% (active)
C#CCOc1ccc(/C=N/Nc2nc(-c3cc4cc(Br)ccc4oc3=O)cs2)cc1OC,51.1%,48.5%,78.7%,77.6%,41.9%,71.5%,39.6%,51.1%,26.8%
S=c1c2ccccc2nc2n1CCc1c-2[nH]c2ccccc12,37.2%,49.9%,88.6%,80.9%,43%,48.7%,64.9%,80.9%,47.9%
